# Assay results from PubChem BioAssay.
# Active and inactive are the calls of the source. Unless noted, how the calls were made is not given here.
# Assays:
# [1] = HepG2 liver cancer cell viability effects, profiling panel, resazurin fluorescence, 24 h, PK04 Diversity Set (AID 1172); conditions: higher = more signal
# [2] = basal S. cerevisiae growth modulation, no modifier, primary screen, OD600, strain BY4716, 24 h, basal condition (AID 1173); conditions: OD600, 24 h, higher = more signal, called active from +8 up or from −8 down
# [3] = MM1S myeloma cell viability, profiling panel, resazurin fluorescence, basal, 24 h, PK04 Diversity Set (AID 1174); conditions: higher = more signal, called active from +8 up or from −8 down;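 further: MM1S multiple myeloma cell line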
# [4] = target: Dihydroorotate dehydrogenase (quinone), mitochondrial (Plasmodium falciparum (isolate 3D7)) (UniProt Q08210); experiment: PfDHODH enzyme inhibitors, primary screen, biochemical, C-terminal His tag, absorbance 600 nm (AID 1175); conditions: DCIP absorbance 600 nm, higher = more signal, called active from +8 up or from −8 down;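 further: recombinant parasite enzyme with a five histidine tag at its C terminus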
# Sequence of Dihydroorotate dehydrogenase (quinone), mitochondrial (Plasmodium falciparum (isolate 3D7)) (Q08210 whole entry, looked up): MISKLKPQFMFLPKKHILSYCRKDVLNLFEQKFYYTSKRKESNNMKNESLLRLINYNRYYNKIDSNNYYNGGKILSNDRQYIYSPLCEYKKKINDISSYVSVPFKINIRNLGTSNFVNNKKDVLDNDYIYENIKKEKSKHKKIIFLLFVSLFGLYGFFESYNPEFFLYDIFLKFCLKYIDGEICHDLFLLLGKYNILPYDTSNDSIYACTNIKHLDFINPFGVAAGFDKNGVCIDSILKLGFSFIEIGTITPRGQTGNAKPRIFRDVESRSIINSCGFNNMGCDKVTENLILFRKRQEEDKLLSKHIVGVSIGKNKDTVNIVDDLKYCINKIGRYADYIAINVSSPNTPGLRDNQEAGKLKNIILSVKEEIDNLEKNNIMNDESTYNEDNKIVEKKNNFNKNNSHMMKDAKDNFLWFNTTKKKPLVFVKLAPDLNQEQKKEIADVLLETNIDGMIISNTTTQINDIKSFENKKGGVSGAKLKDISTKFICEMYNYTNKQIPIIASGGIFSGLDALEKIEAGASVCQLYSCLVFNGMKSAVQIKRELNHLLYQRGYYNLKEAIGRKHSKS
# [5] = P. aeruginosa biofilm formation inhibitors, primary screen, strain PAO1, LB-PBS medium, absorbance 600 nm (AID 1176); conditions: P. aeruginosa PAO1 growth/biofilm, A600, 12 h; higher = more signal
# [6] = S. cerevisiae RM11-1a growth modifiers, primary screen, strain RM11-1a, OD600, basal, 24 h (AID 1177); conditions: OD600, 24 h, higher = more signal, called active from +8 up or from −8 down;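 further: cultures grown under basal conditions with no added stressor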
# [7] = E. coli acrAB mutant growth effects, primary screen, E. coli filamentation inducers, strain DRC39, OD650, 24 h (AID 1178); conditions: higher = more signal, called active from +8 up or from −8 down;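 further: growth measured as culture turbidity by optical density at 650 nm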
# [8] = E. coli acrAB mutant growth effects, primary screen, E. coli filamentation inducers, strain DRC39, OD650, 48 h (AID 1179);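 further: screen aims at cell division blockers that make cells filament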; conditions: E. coli DRC39 delta-acrAB growth, higher = more signal, called active from +8 up or from −8 down
# [9] = RPMI8226 myeloma cell viability, profiling panel, resazurin fluorescence, basal, 24 h, PK04 Diversity Set (AID 1180); conditions: higher = more signal;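 further: RPMI8826 multiple myeloma cell line at 5000 cells per well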
# [10] = target: E3 ubiquitin-protein ligase XIAP (Homo sapiens) (UniProt P98170); experiment: XIAP binders, primary screen, biophysical, small-molecule microarray, fluorescence 635 nm (AID 1181); conditions: small-molecule microarray binding, higher = more signal;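 further: score merges 667 nm emission and signal to noise over triplicate slides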
# Sequence of E3 ubiquitin-protein ligase XIAP (Homo sapiens) (P98170 whole entry, looked up): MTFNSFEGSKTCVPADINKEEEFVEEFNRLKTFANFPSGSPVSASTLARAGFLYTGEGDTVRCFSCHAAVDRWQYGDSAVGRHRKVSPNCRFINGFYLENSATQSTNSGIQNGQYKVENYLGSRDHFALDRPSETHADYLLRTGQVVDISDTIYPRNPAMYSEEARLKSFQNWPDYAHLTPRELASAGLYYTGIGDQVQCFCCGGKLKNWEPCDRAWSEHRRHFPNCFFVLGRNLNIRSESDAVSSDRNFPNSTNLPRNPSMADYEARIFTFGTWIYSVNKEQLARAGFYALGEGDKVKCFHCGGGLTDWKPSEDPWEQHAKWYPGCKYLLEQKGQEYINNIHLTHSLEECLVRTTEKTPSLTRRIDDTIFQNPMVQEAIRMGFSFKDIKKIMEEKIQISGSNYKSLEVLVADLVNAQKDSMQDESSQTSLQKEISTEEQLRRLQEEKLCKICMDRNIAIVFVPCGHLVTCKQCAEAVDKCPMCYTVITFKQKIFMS
# [11] = test system: XIP peptide (Xip251-270) binding; experiment: small-molecule binders of XIP peptide, primary screen, biochemical, small-molecule microarray, fluorescence 635/667 nm, 0.1 µg/mL protein (AID 1182); conditions: fluorescent protein binding, 635 nm, higher = more signal, called active from +8 up or from −8 down
# XIP peptide (Xip251-270) = experiment: small-molecule binders of XIP peptide, primary screen, biochemical, small-molecule microarray, fluorescence 635/667 nm, 0.5 µg/mL protein (AID 1183); conditions: small-molecule microarray binding, fluorescence 635 nm; higher = more signal
# [12] = Plasmodium falciparum growth inhibition, primary screen, strain 3D7, DAPI fluorescence, 100 nL (AID 1184);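 further: parasites grown inside human red blood cells in medium with human serum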; conditions: P. falciparum 3D7 growth, 3 d, higher = more signal
# [13] = target: Homeobox protein Hox-A13 (Mus musculus) (UniProt Q62424); experiment: inhibitors of HoxA13-DNA binding, primary screen, biochemical, fluorescence polarization, labeled oligonucleotide (AID 1185); conditions: 15 min, higher = more signal, called active from +8 up or from −8 down
# Sequence of Homeobox protein Hox-A13 (Mus musculus) (Q62424 whole entry, looked up): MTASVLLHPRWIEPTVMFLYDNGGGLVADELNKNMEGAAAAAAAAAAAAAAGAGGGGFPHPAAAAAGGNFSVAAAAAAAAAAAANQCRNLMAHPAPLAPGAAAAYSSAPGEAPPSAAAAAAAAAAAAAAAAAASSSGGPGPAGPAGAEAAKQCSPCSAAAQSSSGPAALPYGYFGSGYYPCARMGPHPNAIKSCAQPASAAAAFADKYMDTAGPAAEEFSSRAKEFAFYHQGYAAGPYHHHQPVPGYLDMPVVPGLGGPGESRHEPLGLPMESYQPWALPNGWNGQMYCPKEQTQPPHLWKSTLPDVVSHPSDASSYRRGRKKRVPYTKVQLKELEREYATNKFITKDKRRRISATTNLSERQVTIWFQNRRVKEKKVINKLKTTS
# [14] = inhibitors of hydroxyurea-induced Chk1 phosphorylation, primary screen, imaging, HeLa, phospho-Chk1 antibody, percent positive cells (AID 1186); conditions: hydroxyurea-induced phospho-Chk1 immunofluorescence imaging, higher = more signal
# [15] = inhibitors of hydroxyurea-induced Chk1 phosphorylation, primary screen, imaging, HeLa, phospho-Chk1 nuclear intensity (AID 1187); conditions: hydroxyurea-induced phospho-Chk1 immunofluorescence imaging, higher = more signal
SMILES,z-score [1],z-score [2],z-score [3],composite z-score [4],z-score [5],z-score [6],z-score [7],z-score [8],z-score [9],composite z-score [10],composite z-score [11],composite z-score (XIP peptide (Xip251-270)),z-score [12],z-score [13],z-score [14],z-score [15]
O=C(N1CCCCC1)[C@]1(CCS(=O)(=O)c2ccccc2)N=C(c2ccc(OCCCO)cc2)O[C@@H]1c1ccccc1,0.0192,-0.678 (inactive),-2.49 (inactive),0.813 (inactive),-0.345 (inactive),0.525 (inactive),0.779 (inactive),-0.385 (inactive),-1.61,0.0257,1.29 (inactive),0.75,-2.79,-5.68 (inactive),-0.599 (inactive),-1 (inactive)
CCCCN1CC=CC23O[C@@H]4C=CCCOC(=O)C4[C@H]2C(=O)N(CCCO)[C@@H]3C1=O (some centres undefined),-0.341,-1.09 (inactive),-0.404 (inactive),-3.94 (inactive),-0.565 (inactive),0.0943 (inactive),-1.54 (inactive),-1.34 (inactive),-0.937,0.268,-0.687 (inactive),-0.624,-1.74,-3.72 (inactive),-0.0781 (inactive),-0.559 (inactive)
NC(=O)NCC#Cc1ccc2c(c1)[C@]1(C(=O)N2)[C@H](c2ccccc2OCCO)N2[C@H](c3ccccc3)[C@H](c3ccccc3)OC(=O)[C@H]2[C@@H]1C(=O)N1CCCCCCC1,-0.0969,-0.0475 (inactive),0.755 (inactive),0.417 (inactive),1.92 (inactive),0.899 (inactive),-0.315 (inactive),-0.127 (inactive),0.966,0.202,0.909 (inactive),0.633,-2.04,3.45 (inactive),0.264 (inactive),0.69 (inactive)
O=C1OCC=C[C@H]2OC34C=CCN(Cc5ccccc5)C(=O)[C@H]3N(CCCO)C(=O)[C@@H]4[C@@H]12 (some centres undefined),0.0395,-0.616 (inactive),-0.0608 (inactive),-1.55 (inactive),-0.0963 (inactive),0.242 (inactive),-0.658 (inactive),0.122 (inactive),-0.0906,0.643,1.09 (inactive),0.212,-1.89,-4.31 (inactive),-1.44 (inactive),-0.938 (inactive)
